According to PubChem BioAssay AID1159580 (chemical genetic matrix, 2015):
Values joined by “and” are separate entries in the source; they are usually repeats but may differ in a detail not shown here. Identical values can stand only once. About 2,000 (36%) of roughly 5,500 compounds were called active. Inconclusive results (about 18%) are left out. No stated cut-off is given here; in the data, active means normalized growth mostly below about 0.91 (no sharp cut-off); inconclusive means no clear call, values can overlap the other calls; inactive means mostly above about 0.92. Some of the results follow.

Experiment: chemical genetic growth profiling, strain panel (AID 1159580);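 further: tested at 20 µM; growth read once vehicle control cultures reached saturation at 30 °C; 1 = growth at the plate median or of vehicle wells; lower values mean less growth of the strain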
Settings: S. cerevisiae deletion strains, growth OD

Measured: normalized growth

O=C1[C@H](CCC(O)c2ccc(F)cc2)[C@@H](c2ccc(O)cc2)N1c1ccc(F)cc1 (stereo partly specified)
active: locus YGL253W, strain hxk2, active compounds read low 0.908
inactive: locus YAL013W, strain DEP1, active compounds read low 0.988 | locus YAL021C, strain ccr4, active compounds read low 0.999 | locus YAL026C, strain drs2, active compounds read low 0.976 | locus YAL030W, strain snc1, active compounds read low 0.968 | locus YBL061C, strain skt5, active compounds read low 0.973 | locus YBR009C, strain hhf1, active compounds read low 0.981 | locus YBR021W, strain FUR4, active compounds read low 0.962 | locus YBR023C, strain chs3, active compounds read low 0.979 | locus YBR171W, strain sec66, active compounds read low 0.95 | locus YBR229C, strain ROT2, active compounds read low 0.99 | locus YBR231C, strain swc5, active compounds read low 0.976 | locus YBR279W, strain paf1, active compounds read low 0.987 | locus YCL011C, strain gbp2, active compounds read low 0.995 | locus YCL016C, strain dcc1, active compounds read low 0.992 | locus YCL029C, strain bik1, active compounds read low 0.968 | locus YCL069W, strain vba3, active compounds read low 0.97 | locus YCR088W, strain abp1, active compounds read low 0.967 | locus YDL005C, strain med2, active compounds read low 0.956 | locus YDL035C, strain GPR1, active compounds read low 0.989 | locus YDL040C, strain nat1, active compounds read low 0.979 | locus YDL074C, strain BRE1, active compounds read low 0.985 | locus YDL101C, strain DUN1, active compounds read low 0.985 | locus YDL134C, strain PPH21, active compounds read low 0.988 | locus YDL185W, strain tfp1, active compounds read low 0.966 | locus YDL192W, strain arf1, active compounds read low 0.977 | locus YDR001C, strain nth1, active compounds read low 0.976 | locus YDR069C, strain doa4, active compounds read low 0.966 | locus YDR101C, strain arx1, active compounds read low 0.981 | locus YDR137W, strain rgp1, active compounds read low 1.01 | locus YDR150W, strain NUM1, active compounds read low 0.986 | locus YDR159W, strain sac3, active compounds read low 0.931 | locus YDR162C, strain NBP2, active compounds read low 1 | locus YDR195W, strain ref2 0.915 | locus YDR297W, strain sur2, active compounds read low 0.988 | locus YDR318W, strain mcm21, active compounds read low 0.98 | locus YDR334W, strain swr1, active compounds read low 0.983 | locus YDR335W, strain msn5, active compounds read low 0.959 | locus YDR388W, active compounds read low 0.972 | locus YDR392W, strain spt3, active compounds read low 1.03 | locus YDR502C, strain sam2, active compounds read low 0.98 | locus YEL003W, strain gim4, active compounds read low 0.975 | locus YEL037C, strain rad23, active compounds read low 0.957 | locus YEL061C, strain CIN8 (second series), active compounds read low 0.966 | locus YEL061C, strain CIN8, active compounds read low 0.993 | locus YER015W, strain faa2, active compounds read low 0.99 | locus YER016W, strain bim1, active compounds read low 0.968 | locus YER110C, active compounds read low 0.971 | locus YER111C, strain swi4, active compounds read low 0.969 | locus YER155C, strain BEM2 (second series), active compounds read low 0.973 | locus YER155C, strain BEM2, active compounds read low 1 | locus YER167W, strain BCK2, active compounds read low 0.986 | locus YFR010W, strain ubp6, active compounds read low 0.951 | locus YGL078C, strain dbp3, active compounds read low 0.976 | locus YGL086W, strain mad1, active compounds read low 0.984 | locus YGL167C, strain pmr1, active compounds read low 0.965 | locus YGL173C, strain kem1, active compounds read low 0.979 | locus YGL227W, strain vid30, active compounds read low 0.974 | locus YGL240W, strain doc1, active compounds read low 0.978 | locus YGL248W, strain PDE1, active compounds read low 0.991 | locus YGR078C, strain PAC10, active compounds read low 1 | locus YGR135W, strain pre9, active compounds read low 0.972 | locus YGR229C, strain SMI1, active compounds read low 1.01 | locus YGR252W, strain gcn5, active compounds read low 1.01 | locus YHR013C, strain ard1, active compounds read low 0.951 | locus YHR027C, strain rpn1, active compounds read low 0.972 | locus YHR030C, strain SLT2, active compounds read low 0.983 and 0.956 | locus YHR079C, strain IRE1 (second series), active compounds read low 0.96 | locus YHR079C, strain IRE1, active compounds read low 0.961 | locus YHR094C, strain hxt1, active compounds read low 0.977 | locus YHR129C, strain ARP1, active compounds read low 0.987 | locus YHR142W, strain chs7, active compounds read low 0.901 | locus YHR200W, strain rpn10, active compounds read low 0.974 | locus YIL066C, strain RNR3, active compounds read low 0.985 | locus YIL073C, strain SPO22, active compounds read low 0.961 | locus YIL125W, strain kgd1, active compounds read low 0.99 | locus YIR030C, strain dcg1, active compounds read low 0.967 | locus YJL092W, strain hpr5, active compounds read low 0.972 | locus YJL095W, strain BCK1 (second series), active compounds read low 0.975 | locus YJL095W, strain BCK1, active compounds read low 0.98 and 1 | locus YJL115W, strain asf1, active compounds read low 0.983 | locus YJL129C, strain trk1, active compounds read low 0.877 | locus YJL134W, strain LCB3, active compounds read low 0.989 | locus YJL154C, strain vps35, active compounds read low 0.974 | locus YJL164C, strain tpk1, active compounds read low 0.981 | locus YJL166W, strain qcr8, active compounds read low 0.952 | locus YJL168C, strain set2, active compounds read low 0.965 | locus YJL187C, strain SWE1 (second series), active compounds read low 0.979 | locus YJL187C, strain SWE1, active compounds read low 0.975 | locus YJR043C, strain POL32, active compounds read low 0.985 | locus YJR066W, strain TOR1, active compounds read low 0.929
